Data taken from PubChem BioAssay (EPA / NIEHS).
Inconclusive results are not listed. Active and inactive are the calls of the source. How the source made its calls: active means hit-call score of the fitted dose curve at least 0.9, where 1 is the maximum; inactive means score below 0.9.

Read-out: Cytochrome P450 2C9 (Homo sapiens) (UniProt P11712)
Experiment: CLD_CYP2C9_48hr: CellzDirect (CLD) Gene Expression Assay for xenobiotic metabolism (CYP2C9) at 48 hours (AID 2283701)
Protocol: CLD_48hr is a cell-based, multiplexed-readout assay that uses hepatocyte, a human liver primary cell, with measurements taken at 48 hours after chemical dosing in a 96-well plate.CLD_CYP2C9_48hr is one of 16 assay component(s) measured or calculated from the CLD_48hr assay. It is designed to make measurements of mRNA induction, a form of inducible reporter, as detected with chemiluminescence signals by Quantitative Nuclease Protection Assay (qNPA) technology.Data from the assay component CLD_CYP2C9_48hr was analyzed at the endpoint, CLD_CYP2C9_48hr, in the positive analysis fitting direction relative to DMSO as the negative control and baseline of activity. Using a type of inducible reporter, gain-of-signal activity can be used to understand changes in the reporter gene as they relate to the gene CYP2C9. Furthermore, this assay endpoint can be referred to as a primary readout. To generalize the intended target to other relatable targets, this assay endpoint is annotated to the cyp intended target family, where subfamily is xenobiotic metabolism.
Human hepatocyte cultures were treated daily for two consecutive days with fresh dosing solutions containing appropriate concentrations of the 320 ToxCast chemicals (chemical identities were blinded to CellzDirect and other ToxCast collaborators), vehicle control (0.2% DMSO), and positive control inducers as summarized in Table 1. Due to the large number of treatment groups and chemicals examined, the ToxCast chemicals were divided into two groups (spanning two independent cultures of hepatocytes from separate donor preparations (Hu778: ToxCast plates 1 and 2; Hu776: ToxCast plates 3 and 4). Each preparation of human hepatocyte cultures was treated with respective vehicle control, medium only control, set of six positive controls/reference chemicals for the five hepatic receptor pathways, and a subset of eight of the ToxCast chemicals (indoxacarb, pyrithiobac-sodium, norflurazon, cyhalofop-butyl, methomyl, thiram, acetochlor, and propiconazole). These replicate data, coupled with internal replicates designed within the blinded ToxCast chemical library, provided additional data to evaluate interindividual differences between hepatocyte preparations and their potential impact on chemical profiles.Cell morphology and integrity were evaluated using phase-contrast microscopy as an indicator of hepatocyte cell health (Tyson & Green, 1987). Cultures for each treatment group (i.e., media, vehicle [0.2% DMSO], positive control inducers [multiple concentrations], and the ToxCast chemicals [multiple concentrations]) were observed and cell morphology was assessed relative to vehicle control cultures at each harvest time point (0, 6, 24, or 48 h). […] Images were evaluated at the conclusion of the study to assess changes in cell integrity and account for the effects of chemical exposure on uncharacteristic changes in concentration-dependent gene expression profiles. The results from these determinations of apparent cytotoxicity were annotated (yes/no) alongside the corresponding qNPA data for reference.At the conclusion of each treatment period, hepatocyte cultures (96-well) were washed with 1 volume of HBSS, lysed by addition of 25 ul ArrayPlate lysis buffer (HTG, Tucson, AZ), and 70 ul/well of Denaturation Oil, denatured by incubation at 95C for 10 min, and frozen at approximately -70C until analysis by nuclease protection assay (qNPA) (Roberts et al., 2007). For qNPA analysis, cell lysates were thawed at 50C for approximately 30 min, qNPA probes were added, and samples were incubated at 95C for 10 min to begin the detection process by denaturing the target RNA, dissociating the duplexes and secondary structure hybridization. At the conclusion of the hybridization period, S1 nuclease reagent was added to each sample to digest all nonprotected nucleotides at 50C for 60-90 min. […]

| Compound | outcome |
| --- | --- |
| OB(O)O | inactive |
| CCCN(CCC)c1c([N+](=O)[O-])cc(C(F)(F)F)c(N)c1[N+](=O)[O-] | inactive |
| CCCCCOC(=O)COc1cc(N2C(=O)C3=C(CCCC3)C2=O)c(F)cc1Cl | inactive |
| CC(C)(c1ccc(O)cc1)c1ccc(O)cc1 | inactive |
| C#CCOC(=O)[C@@H](C)Oc1ccc(Oc2ncc(Cl)cc2F)cc1 | inactive |
| COC(=O)c1c(Cl)nn(C)c1S(=O)(=O)NC(=O)Nc1nc(OC)cc(OC)n1 | inactive |
| COC(=O)c1cccc(C)c1S(=O)(=O)NC(=O)Nc1nc(OCC(F)(F)F)nc(N(C)C)n1 | inactive |
| CCCCC(CC)CN1C(=O)C2C3C=CC(C3)C2C1=O (stereo not drawn) | inactive |
| CCCCC(CC)COC(=O)c1ccccc1C(=O)O (stereo not drawn) | inactive |
| COCCO | inactive |
| c1ccc(Nc2ccccc2)cc1 | inactive |
| CCOC(=O)COc1cc(-n2ncc(C(F)(F)F)c(C)c2=O)c(F)cc1Cl | inactive |
| CC1(C)C(C=C(Cl)Cl)C1C(=O)OCc1cccc(Oc2ccccc2)c1 (stereo not drawn) | inactive |
| CCOC(=O)[C@H](C)Oc1ccc(Oc2nc3ccc(Cl)cc3o2)cc1 | inactive |
| CCCCCCC(C)OC(=O)COc1nc(F)c(Cl)c(N)c1Cl (stereo not drawn) | inactive |
| COC(=O)c1ccc(I)cc1S(=O)(=O)NC(=O)Nc1nc(C)nc(OC)n1 | inactive |
| CCCN(CCC)C(=O)SCC | inactive |
| CCOC(=O)NCCOc1ccc(Oc2ccccc2)cc1 | inactive |
